# From PubChem BioAssay (NCATS)
# Results filed as inconclusive are left out. A call without a number means that no potency is given here. Values without a mark were called inactive. Active and inactive are the calls of the source. Unless noted, calls come from the whole dose curve.
# Key:
# [1] = molecular target: Androgen receptor (Homo sapiens) (UniProt P10275); test: qHTS assay for small molecule agonists of androgen receptor signaling (AID 588515; active = well fitted curve in the direction sought with a large enough effect in the signal ratio, with a control signal flat; the % refers to the signal ratio); settings: AR-UAS-bla HEK293, beta-lactamase ratio, agonist 16 h; activation: hits give high values
# In short: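 EC50 and efficacy came from Hill fits of titrations (up to 92 uM) normalized to 30 nM R1881 as 100% and DMSO as 0%. Compound exposure was 16 h at 37 C on AR-UAS-bla HEK293 cells, with a 405/460/530 nm CCF4 fluorescence read.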
# [2] = molecular target: Androgen receptor (Homo sapiens) (UniProt P10275); test: qHTS assay for small molecule antagonists of androgen receptor signaling (AID 588516; active = well fitted curve in the direction sought with a large enough effect in the signal ratio, with a control signal flat, not every such curve was filed as active; the % refers to the signal ratio)
# In short: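 Compounds tested in titration against 10 nM R1881 in AR-responsive bla reporter HEK 293 cells; CCF4 fluorescence (460/530 nm) after 16 h exposure gave IC50 and efficacy.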
# [3] = molecular target: Bile acid receptor (Homo sapiens) (UniProt Q96RI1); test: qHTS assay for small molecule antagonists of farnesoid X receptor signaling (AID 588526)
# In short: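 Concentration-response titrations were fitted to the Hill equation for half-maximal inhibition and maximal response, with data normalised to 50 uM chenodeoxycholic acid and DMSO control wells. Cells: FXR-UAS-bla HEK293T, dialyzed FBS.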
# [4] = molecular target: Glucocorticoid receptor (Homo sapiens) (UniProt P04150); test: qHTS assay for small molecule antagonists of glucocorticoid receptor signaling (AID 588533; active = well fitted inhibition curve with a large enough effect in the signal ratio, with a control signal flat, not every such curve was filed as active; the % refers to the signal ratio;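 note: cells stimulated with 2 nM dexamethasone as agonist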)
# In short: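 Antagonist-mode qHTS: compound titrations added to GRE-bla HeLa cells, then dexamethasone 2 nM final; 18 h, 37 C. CCF4 FRET fluorescence normalized to dexamethasone and DMSO; IC50 from Hill fit.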
# [5] = molecular target: Peroxisome proliferator-activated receptor delta (Homo sapiens) (UniProt Q03181); test: qHTS assay for small molecule antagonists of peroxisome proliferator-activated receptor delta signaling (AID 588535; active = well fitted inhibition curve with a large enough effect in the signal ratio, with a control signal flat, not every such curve was filed as active; the % refers to the signal ratio)
# In short: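 Reporter: UAS-bla under PPAR-delta response element, HEK293T host. Medium: 2% charcoal/dextran FBS. Dosing: titration, 18 hrs, 37 C. Detection: CCF4, 2 hrs RT, 405 ex/460 and 530 em.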
# [6] = molecular target: Vitamin D3 receptor (Homo sapiens) (UniProt P11473); test: qHTS assay for small molecule antagonists of vitamin D receptor signaling (AID 588541);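 note: receptor activated by calcitriol during compound treatment; series mostly up to about 77 µM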
# In short: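 VDR-UAS-bla HEK293T cells (2000/well, 2% charcoal-stripped FBS) were treated with titrated compounds plus 1-alpha,25-dihydroxyvitamin D3 (50 nM or 3 nM final) for 16 h at 37 C. CCF4 beta-lactamase fluorescence was read; Hill fits gave IC50.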
# [7] = molecular target: Vitamin D3 receptor (Homo sapiens) (UniProt P11473); test: qHTS assay for small molecule agonists of vitamin D receptor signaling (AID 588543)
# In short: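 Measured: β-lactamase reporter activity (CCF4, 405 nm excitation, 460/530 nm emission) in HEK293T VDR-UAS-bla cells after 16 h compound exposure at 37 °C. Normalization against 50 nM 1α,25-dihydroxyvitamin D3 and DMSO; Hill-fit EC50.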
# [8] = qHTS assay for small molecule agonists of the antioxidant response element (ARE) signaling pathway (AID 651741; active = well fitted activation curve with a large enough effect in the signal ratio; the % refers to the signal ratio; note: potency is the fitted concentration of half-maximal effect)
# In short: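 Compounds in DMSO are pinned onto HepG2 ARE-bla cells (2,000/well) that were preincubated 5 h; plates stay 16 h at 37 C, then beta-lactamase activity is detected with LiveBLAzer B/G substrate by fluorescence.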
# [9] = molecular target: Estrogen receptor (Homo sapiens) (UniProt P03372); test: qHTS assay for small molecule agonists of estrogen receptor alpha signaling (AID 588514); note: nearly all actives have a fitted effect of over 70% in size
# In short: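 Cells were plated at 5000/well, incubated 4 hrs at 37 C, dosed with compound titration series, incubated 18 hrs at 37 C, loaded with CCF4 dye for 2 hrs at RT, then fluorescence was read.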
# Chain of Glucocorticoid receptor (Homo sapiens) (P04150 whole entry, looked up): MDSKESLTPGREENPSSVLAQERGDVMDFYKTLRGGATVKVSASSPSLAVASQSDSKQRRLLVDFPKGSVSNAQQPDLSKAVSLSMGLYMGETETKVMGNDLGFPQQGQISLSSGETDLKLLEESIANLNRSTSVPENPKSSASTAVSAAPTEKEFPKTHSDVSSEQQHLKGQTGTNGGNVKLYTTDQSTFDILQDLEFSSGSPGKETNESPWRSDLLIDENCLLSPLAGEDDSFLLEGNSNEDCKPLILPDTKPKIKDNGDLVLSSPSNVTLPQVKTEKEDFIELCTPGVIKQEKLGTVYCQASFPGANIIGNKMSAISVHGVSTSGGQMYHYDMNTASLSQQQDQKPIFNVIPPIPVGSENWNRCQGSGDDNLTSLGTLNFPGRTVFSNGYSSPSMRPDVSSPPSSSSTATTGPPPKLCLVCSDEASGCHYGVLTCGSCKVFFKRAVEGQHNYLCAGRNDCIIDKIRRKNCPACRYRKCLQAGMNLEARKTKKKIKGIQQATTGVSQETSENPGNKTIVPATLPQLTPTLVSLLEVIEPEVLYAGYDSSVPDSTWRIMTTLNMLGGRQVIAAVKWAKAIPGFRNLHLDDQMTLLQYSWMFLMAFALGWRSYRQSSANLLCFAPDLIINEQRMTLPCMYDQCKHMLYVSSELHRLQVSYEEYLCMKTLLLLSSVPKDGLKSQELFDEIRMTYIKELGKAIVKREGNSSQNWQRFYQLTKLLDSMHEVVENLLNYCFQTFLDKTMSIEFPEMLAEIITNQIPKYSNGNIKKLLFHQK
# Chain of Bile acid receptor (Homo sapiens) (Q96RI1 whole entry, looked up): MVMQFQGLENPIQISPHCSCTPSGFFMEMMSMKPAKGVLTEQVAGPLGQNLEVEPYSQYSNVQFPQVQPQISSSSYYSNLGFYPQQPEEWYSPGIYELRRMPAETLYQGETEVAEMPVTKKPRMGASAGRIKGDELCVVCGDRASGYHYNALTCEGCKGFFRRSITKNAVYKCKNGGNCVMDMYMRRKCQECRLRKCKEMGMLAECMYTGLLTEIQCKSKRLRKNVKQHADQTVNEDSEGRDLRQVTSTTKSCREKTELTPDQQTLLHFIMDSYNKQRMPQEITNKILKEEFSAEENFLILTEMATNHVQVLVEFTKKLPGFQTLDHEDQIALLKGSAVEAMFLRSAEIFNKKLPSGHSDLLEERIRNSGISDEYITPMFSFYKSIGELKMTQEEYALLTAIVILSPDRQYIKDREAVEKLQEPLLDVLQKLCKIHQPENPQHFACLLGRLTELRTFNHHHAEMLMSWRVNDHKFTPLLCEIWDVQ
# Chain of Peroxisome proliferator-activated receptor delta (Homo sapiens) (Q03181 whole entry, looked up): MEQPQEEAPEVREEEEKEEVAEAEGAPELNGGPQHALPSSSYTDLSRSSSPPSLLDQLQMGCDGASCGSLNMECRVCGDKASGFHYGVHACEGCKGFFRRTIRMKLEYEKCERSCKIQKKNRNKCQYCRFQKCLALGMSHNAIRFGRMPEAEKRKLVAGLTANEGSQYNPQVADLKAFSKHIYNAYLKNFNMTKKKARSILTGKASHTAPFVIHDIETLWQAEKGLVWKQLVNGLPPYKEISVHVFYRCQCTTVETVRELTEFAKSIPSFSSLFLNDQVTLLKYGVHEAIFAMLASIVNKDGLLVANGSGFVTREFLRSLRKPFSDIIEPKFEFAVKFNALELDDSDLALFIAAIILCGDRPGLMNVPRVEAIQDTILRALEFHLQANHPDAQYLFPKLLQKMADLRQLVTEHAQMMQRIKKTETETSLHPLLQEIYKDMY
# Chain of Androgen receptor (Homo sapiens) (P10275 whole entry, looked up): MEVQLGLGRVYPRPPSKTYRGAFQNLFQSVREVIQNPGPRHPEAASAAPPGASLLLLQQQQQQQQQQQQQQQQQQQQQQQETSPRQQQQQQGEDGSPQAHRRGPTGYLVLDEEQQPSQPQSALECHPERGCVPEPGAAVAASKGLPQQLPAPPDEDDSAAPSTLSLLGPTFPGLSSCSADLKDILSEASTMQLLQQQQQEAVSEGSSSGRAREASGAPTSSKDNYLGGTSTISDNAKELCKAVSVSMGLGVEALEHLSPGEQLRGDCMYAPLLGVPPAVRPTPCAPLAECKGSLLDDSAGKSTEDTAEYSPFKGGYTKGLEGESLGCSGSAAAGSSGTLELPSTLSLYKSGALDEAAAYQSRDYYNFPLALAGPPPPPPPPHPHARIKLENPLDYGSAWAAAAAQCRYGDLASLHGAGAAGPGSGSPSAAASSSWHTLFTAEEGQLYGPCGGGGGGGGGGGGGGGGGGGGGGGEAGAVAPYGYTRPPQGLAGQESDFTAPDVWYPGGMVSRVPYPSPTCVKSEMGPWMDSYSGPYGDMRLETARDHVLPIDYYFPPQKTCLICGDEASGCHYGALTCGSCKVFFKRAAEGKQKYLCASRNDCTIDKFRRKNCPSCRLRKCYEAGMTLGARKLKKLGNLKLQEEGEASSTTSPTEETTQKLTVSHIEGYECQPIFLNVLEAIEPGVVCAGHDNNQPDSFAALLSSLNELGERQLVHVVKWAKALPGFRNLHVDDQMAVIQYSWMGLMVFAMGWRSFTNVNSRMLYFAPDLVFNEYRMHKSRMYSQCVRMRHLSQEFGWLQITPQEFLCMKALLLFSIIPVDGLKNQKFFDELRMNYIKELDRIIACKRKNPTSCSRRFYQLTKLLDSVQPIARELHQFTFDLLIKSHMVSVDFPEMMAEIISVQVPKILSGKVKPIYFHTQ
# Chain of Estrogen receptor (Homo sapiens) (P03372 whole entry, looked up): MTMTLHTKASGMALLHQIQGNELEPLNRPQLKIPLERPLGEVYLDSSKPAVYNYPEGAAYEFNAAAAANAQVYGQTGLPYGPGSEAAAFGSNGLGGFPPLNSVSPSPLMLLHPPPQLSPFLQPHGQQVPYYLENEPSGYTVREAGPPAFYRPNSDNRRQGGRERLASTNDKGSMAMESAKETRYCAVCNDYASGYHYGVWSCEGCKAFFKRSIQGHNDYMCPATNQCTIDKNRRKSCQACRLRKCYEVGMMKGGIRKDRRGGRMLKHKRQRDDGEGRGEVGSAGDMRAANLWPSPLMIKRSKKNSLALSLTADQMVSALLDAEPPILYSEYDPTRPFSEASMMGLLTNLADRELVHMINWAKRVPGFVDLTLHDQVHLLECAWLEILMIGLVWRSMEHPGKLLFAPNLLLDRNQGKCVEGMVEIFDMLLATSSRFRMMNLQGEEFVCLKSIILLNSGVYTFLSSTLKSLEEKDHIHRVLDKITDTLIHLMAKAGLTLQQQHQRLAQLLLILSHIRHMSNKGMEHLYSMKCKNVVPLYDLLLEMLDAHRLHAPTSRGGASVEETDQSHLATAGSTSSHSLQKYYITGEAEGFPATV
# Chain of Vitamin D3 receptor (Homo sapiens) (P11473 whole entry, looked up): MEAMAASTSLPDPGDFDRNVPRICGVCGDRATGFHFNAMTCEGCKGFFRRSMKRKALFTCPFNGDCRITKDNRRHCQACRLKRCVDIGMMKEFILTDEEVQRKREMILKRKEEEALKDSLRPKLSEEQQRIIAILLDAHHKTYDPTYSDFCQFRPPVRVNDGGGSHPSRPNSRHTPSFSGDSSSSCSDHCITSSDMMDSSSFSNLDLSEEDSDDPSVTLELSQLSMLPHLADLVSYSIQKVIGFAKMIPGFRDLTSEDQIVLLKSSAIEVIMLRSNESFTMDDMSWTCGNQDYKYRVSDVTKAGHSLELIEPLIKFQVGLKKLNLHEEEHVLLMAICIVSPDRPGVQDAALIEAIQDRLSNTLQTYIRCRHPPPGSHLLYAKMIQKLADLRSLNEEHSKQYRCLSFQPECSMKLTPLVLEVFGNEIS
structure (smiles),measurement,setting,value
C=CCCCCCCCCCCCC,activation,[1],-5.69%
same,outcome,[2],inactive
same,Potency,[3],inactive
same,Potency,[4],inactive
same,Potency,[5],inactive
same,Potency,[6],inactive
same,outcome,[7],inactive
CN(C)CCOCCN(C)C,Potency,[3],inactive
same,Potency,[4],inactive
same,Potency,[5],inactive
same,Potency,[6],inactive
same,outcome,[7],inactive
same,Potency,[8],inactive
C1CCC2(CCCCO2)OC1,Potency,[9],inactive
same,Potency,[5],inactive
same,Potency,[6],inactive
same,outcome,[7],inactive
same,Potency,[8],inactive
CC1(C)C(=O)N(Br)C(=O)N1Br,activation,[1],-9.37%
same,outcome,[2],inactive
same,Potency,[3],inactive
same,Potency,[4],inactive
same,Potency,[5],inactive
same,outcome,[7],inactive
C1=C/CC/C=C/CC/C=C/CC/1,Potency,[3],inactive
same,Potency,[4],inactive
same,Potency,[5],inactive
same,Potency,[6],inactive
same,outcome,[7],inactive
same,Potency,[8],inactive
Cc1ccc(S(=O)(=O)C(I)I)cc1,Potency,[9],inactive
C=C(C)C(=O)OCC[N+](C)(C)C,activation,[1],0.258%
same,outcome,[2],inactive
same,Potency,[4],inactive
same,Potency,[5],inactive
same,outcome,[7],inactive
same,Potency,[8],inactive
CO[Si](CCCOCC1CO1)(OC)OC (stereo not drawn),Potency,[3],inactive
same,Potency,[4],inactive
same,Potency,[5],inactive
same,Potency,[6],inactive
same,outcome,[7],inactive
same,Potency,[8],inactive
COC(=O)CSc1cc(N=c2sc(=O)n3n2CCCC3)c(F)cc1Cl,activation,[1],-5.93%
same,Potency,[3],inactive
same,Potency,[4],inactive
same,Potency,[6],inactive
same,outcome,[7],inactive
CCCCC(CC)COC(=O)/C=C\C(=O)OCC(CC)CCCC (stereo not drawn),outcome,[2],inactive
same,Potency,[4],inactive
same,Potency,[5],inactive
same,Potency,[6],inactive
C=C[Si](C)(C)O[Si](C)(C)C=C,Potency,[9],inactive
same,Potency,[4],inactive
same,Potency,[6],inactive
same,Potency,[8],inactive
OCc1cccc(Oc2ccccc2)c1,activation,[1],3.06%
same,outcome,[2],inactive
same,Potency,[3],inactive
same,Potency,[5],inactive
same,outcome,[7],inactive
same,Potency,[8],inactive
CC(C)=CCC/C(C)=C\CO,activation,[1],-0.0899%
same,outcome,[2],inactive
same,Potency,[5],inactive
same,Potency,[6],inactive
same,outcome,[7],inactive
Nc1cc(Cl)c(O)c(Cl)c1,activation,[1],-4.43%
same,Potency,[4],inactive
same,outcome,[7],inactive
same,Potency,[8],12.2 µM (active)
CCN(Cc1cccc(S(=O)(=O)O)c1)c1ccc(C(=C2C=CC(=[N+](CC)Cc3cccc(S(=O)(=O)[O-])c3)C=C2)c2ccccc2)cc1,Potency,[9],inactive
same,Potency,[8],54.5 µM (active)
O=S(=O)(O)c1ccc(N=Nc2cc(S(=O)(=O)O)c3ccccc3c2O)c2ccccc12,activation,[1],11.4%
same,outcome,[2],inactive
same,Potency,[3],inactive
same,Potency,[4],inactive
same,Potency,[5],inactive
same,Potency,[6],inactive
same,outcome,[7],inactive
Cc1c(Cl)cccc1Cl,Potency,[9],inactive
same,Potency,[4],inactive
same,Potency,[6],inactive
same,outcome,[7],inactive
CCCCC(CC)COC(=O)c1ccc(C(=O)OCC(CC)CCCC)cc1 (stereo not drawn),outcome,[2],inactive
same,Potency,[3],inactive
same,Potency,[8],inactive
C[Si](C)(Cl)[Si](C)(C)Cl,activation,[1],-5.2%
same,outcome,[2],inactive
same,Potency,[3],inactive
same,Potency,[5],inactive
same,Potency,[6],inactive
same,outcome,[7],inactive
same,Potency,[8],inactive
O=C(O)C1(C(=O)Nc2ccc(Cl)cc2Cl)CC1,outcome,[2],inactive
same,Potency,[6],inactive
same,outcome,[7],inactive
CCCCCCCCCCCC[N+](C)(C)[O-],activation,[1],-8.49%
same,Potency,[3],inactive
same,Potency,[5],inactive
same,Potency,[6],inactive
same,outcome,[7],inactive
C[Si]1(C)O[Si](C)(C)O[Si](C)(C)O1,activation,[1],-4.74%
same,outcome,[2],inactive
same,Potency,[3],inactive
same,Potency,[5],inactive
same,outcome,[7],inactive
same,Potency,[8],inactive
O=C(O)c1cc2ccccc2cc1O,activation,[1],-7.51%
same,outcome,[2],inactive
same,Potency,[4],inactive
same,Potency,[6],inactive
same,outcome,[7],inactive
O=C=NCCCCCCN=C=O,Potency,[9],inactive
same,Potency,[5],inactive
same,Potency,[6],inactive
same,outcome,[7],inactive
same,Potency,[8],inactive
C=C(C)C(=O)OCCN(C)C,Potency,[9],inactive
same,Potency,[5],inactive
same,Potency,[6],inactive
same,outcome,[7],inactive
CCCCCCCCCCCCCCCC,Potency,[9],inactive
same,Potency,[5],inactive
CCCCCCCCCCCCCCCCCC#N,Potency,[9],inactive
same,Potency,[4],inactive
same,Potency,[5],inactive
same,Potency,[8],inactive
CCCCC/C=C\C/C=C\CCCCCCCC(=O)OC,Potency,[9],inactive
same,Potency,[5],inactive
CCCCCCc1ccc(N)cc1,activation,[1],-4.5%
same,outcome,[2],inactive
same,Potency,[3],inactive
same,Potency,[4],inactive
same,outcome,[7],inactive
BrC1CCC(Br)C(Br)CCC(Br)C(Br)CCC1Br (stereo not drawn),activation,[1],-5.15%
same,outcome,[2],inactive
same,Potency,[3],inactive
same,Potency,[4],inactive
same,Potency,[5],inactive
same,Potency,[6],inactive
same,Potency,[8],inactive
O=C1NC(=O)C(Cc2ccc(OCCN3COc4ccccc4C3=O)cc2)S1 (stereo not drawn),activation,[1],-3.44%
same,Potency,[3],inactive
same,Potency,[8],48.6 µM (active)
COC(=O)C(C)Oc1ccc(Oc2ncc(C(F)(F)F)cc2Cl)cc1 (stereo not drawn),Potency,[9],inactive
same,Potency,[5],inactive
same,outcome,[7],inactive
CCOc1ccc(NC(=O)OC(C)C)cc1OCC,Potency,[3],inactive
same,Potency,[4],inactive
same,Potency,[5],inactive
same,Potency,[6],inactive
same,outcome,[7],inactive
same,Potency,[8],inactive
CCCCN(CCCC)CCCCCCN(CCCC)CCCC,Potency,[9],inactive
same,Potency,[5],inactive
same,Potency,[6],inactive
same,outcome,[7],inactive
Cc1nn(C)c(Oc2ccccc2)c1/C=N/OCc1ccc(C(=O)OC(C)(C)C)cc1,Potency,[9],inactive
same,Potency,[4],inactive
CC(=O)CC(=O)Nc1ccc(C)cc1C,activation,[1],7%
same,outcome,[2],inactive
same,Potency,[3],inactive
same,Potency,[4],inactive
C=C(C)C(=O)OCCCCCCCCCCCC,Potency,[9],inactive
same,Potency,[5],inactive
CO[Si](CCCNCCN)(OC)OC,activation,[1],4.85%
same,outcome,[2],inactive
same,Potency,[5],inactive
same,Potency,[6],inactive
same,outcome,[7],inactive
CCCCOCCOCCO,Potency,[9],inactive
same,Potency,[6],inactive
same,Potency,[8],inactive
O=C(Cl)c1ccc(C(=O)Cl)cc1,Potency,[9],inactive
same,Potency,[4],inactive
same,Potency,[6],inactive
same,outcome,[7],inactive
